Sfp inh: qHTS Assay for Inhibitors of Bacillus subtilis Sfp phosphopantetheinyl transferase (PPTase); Biochemical Sfp PPTase activity, qHTS; Potency, µM, for the others: largest response in the series, negative = inhibition, actives largely listed as inhibitors; 310,000 compounds, 3.5% hits; AID 1490, 2009;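 also: the enzyme is Sfp with the accession as filed and its product quenches rhodamine fluorescence; 0% = enzyme reaction without inhibitor and -100% = no enzyme wells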
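Fluorescence-quenching assay: 15 nM Sfp-PPTase preincubated 15 min at room temperature with compound, then 5 uM rhodamine-CoA and 12.5 uM BHQ-2-labelled YbbR peptide added. Fluorescence (ex 525/em 598 nm) read at start and after 30 min; difference gives rate.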
VDR inh: Inhibitors of the vitamin D receptor (VDR): qHTS. VDR-SRC2-3 peptide fluorescence polarization, 2 h. Potency, µM, for the others: max response, negative = inhibition, actives largely listed as inhibitors. 400,000 compounds, 0.93% hits
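Signal is fluorescence polarization, reporting how far test compounds block the interaction of VDR with the SRC2-3 coregulator peptide after a 2 h room-temperature incubation.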
12-LOX inh: Primary qHTS assay for inhibitors of human arachidonate 12S-lipoxygenase (ALOX12): Round 2; Polyunsaturated fatty acid lipoxygenase ALOX12 (Homo sapiens), P18054; purified 12hLO, xylenol orange hydroperoxide absorbance; Potency, µM (titrated, usually from 108 µM), for the others: at the highest dose activity change, negative = inhibition, most hits filed as inhibitors; 580,000 compounds, 1.1% hits; AID 1671190, 2021
Target sequence (P18054 whole entry, looked up): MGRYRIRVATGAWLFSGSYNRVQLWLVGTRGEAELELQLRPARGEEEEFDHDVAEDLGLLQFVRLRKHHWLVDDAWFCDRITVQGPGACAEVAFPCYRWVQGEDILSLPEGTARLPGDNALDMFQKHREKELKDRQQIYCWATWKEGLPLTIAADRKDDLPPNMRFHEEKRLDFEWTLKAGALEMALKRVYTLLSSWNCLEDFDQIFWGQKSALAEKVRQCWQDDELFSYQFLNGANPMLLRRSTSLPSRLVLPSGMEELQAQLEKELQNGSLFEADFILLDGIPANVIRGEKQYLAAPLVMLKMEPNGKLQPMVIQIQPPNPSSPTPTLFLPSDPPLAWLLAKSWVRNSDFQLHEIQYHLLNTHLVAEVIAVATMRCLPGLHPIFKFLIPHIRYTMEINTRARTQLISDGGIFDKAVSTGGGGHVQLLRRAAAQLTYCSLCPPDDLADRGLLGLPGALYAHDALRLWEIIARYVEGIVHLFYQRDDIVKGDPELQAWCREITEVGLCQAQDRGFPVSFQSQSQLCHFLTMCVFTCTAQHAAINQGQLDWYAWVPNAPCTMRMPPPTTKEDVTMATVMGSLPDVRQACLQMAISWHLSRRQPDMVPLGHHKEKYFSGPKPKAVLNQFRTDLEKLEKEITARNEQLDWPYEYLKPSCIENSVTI
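Hydroperoxide product was detected by ferrous iron/xylenol orange as the 573 to 405 nm absorbance ratio. Arachidonic acid at 40 uM (final) was turned over for 30 min at room temperature by 150 nM human 12hLO, pH 7.0 Hepes buffer, after 15 min compound preincubation.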
PLK1 PBD block: qHTS for Inhibitors of PLK1-PDB (polo-like kinase 1 - polo-box domain): Primary Screen | Serine/threonine-protein kinase PLK1 (Homo sapiens), P53350 | Potency, µM, without a hit: max response, negative = inhibition, hits mostly inhibitors | 360,000 compounds, 2.8% hits | Plk1 PBD binding of FITC phosphopeptide, fluorescence polarization; also: series mostly up to about 57 µM; nearly all actives have a fitted effect of over 65% in size
* = called active by the depositor; ? = inconclusive; / = no result given; ! = repeats disagree; [ ] = remark or other dose. Hits are enriched below; roughly 4.2% of the tested compounds scored in any of these assays. Calls follow the shape of the dose curve; as a rule, active = well fitted curve in the direction sought with a large enough effect; inconclusive = small, poorly fitted or top-dose-only effect, or another doubt; inactive = no such curve, though single readings can be large; an effect the other way counts as inactive or inconclusive. Unless noted, % is scaled to controls: 0 for no effect and ±100 for the full control effect; potency is read from the fitted curve at half-maximal effect.

SMILES	Sfp inh	VDR inh	12-LOX inh	PLK1 PBD block
Cc1ccc(C(=O)N2c3ccc(F)cc3CCC2C)o1 (stereo not given)	3%	-4%	-12%	-9%
O=C(COc1ccc(/C=C\[N+](=O)[O-])cc1)N1CCOCC1	40µM*	?	21%	?
COc1ccc(NC(=O)CN2C(=O)/C(=C3\SC(=S)N(CCC(=O)O)C3=O)c3ccccc32)cc1	12%	-13%	/	11µM*
CCCCCCCNS(=O)(=O)c1cccc2c(Cl)cccc12	-2%	-4%	0%	/
C[C@H]1O[C@@H](O[C@H]2CC[C@@]3(C)C(CC[C@]4(C)C3C=C[C@]35OC[C@@]6(CCC(C)(C)C[C@H]63)[C@@H](O)C[C@]54C)[C@]2(C)CO)[C@H](O)[C@@H](O[C@@H]2O[C@H](CO)[C@@H](O)[C@H](O)[C@H]2O)[C@H]1O (stereo not given in full)	/	-15%	?	-13%
COC(=O)[C@@]1(Cc2ccccc2-c2ccco2)C=C[C@H](C)[C@@H](c2ccccc2)N1C(=O)C(F)(F)F	?	45µM*	/	/
CC(CCN1CCC(CN2C(=S)NCC2Cc2ccccc2)CC1)c1ccccc1 (stereo not given)	/	9%	?	-9%
COCCn1c(C)cc(C2=NNC(=Nc3ccccc3)SC2)c1C	22µM*	8%	-59%	-15%
O=C(O)c1ccccc1Nc1cc(Cl)cc(Cl)c1	12%	?	/	/
CCCCCCc1cc2cc(C(=O)NCc3ccccc3)c(=N)oc2cc1O	20%	8%	-19%	5%
CCC(C(=O)NC1CCCC1)N(Cc1cccs1)C(=O)Cn1nnc(-c2ccc(OC)c(OC)c2)n1 (stereo not given)	24%	2%	-12%	1%
COc1ccccc1N1CCN(Cc2ccco2)CC1	-24%	-2%	?	-1%
CC1=NN(c2nc(-c3ccc(Cl)cc3)cs2)C(=O)C1	5%	-13%	5.6µM*	?
NC(=O)c1cc(S(=O)(=O)NCCCc2ccccc2)cs1	11%	-23%	16%	27µM*
[O-]/C(=C(\C(=S)Nc1ccccc1F)[n+]1ccccc1)c1ccc(-c2ccccc2)cc1	18µM*	-30%	-13%	-17%
COc1cc(C(=S)N2CCOCC2)cc(OC)c1OC(=O)Cc1ccc(F)cc1	45µM*	?	?	7.5µM*
Cc1nnc(SCC(=O)N(C)c2ccccc2)n1-n1cccc1	/	7%	?	-4%
COCc1cc(CN2CCCC(C(=O)Nc3ccc(-c4ccco4)cc3)C2)ccc1OC (stereo not given)	50µM*	-14%	-25%	-10%
COc1cc(Cl)ccc1-c1cccc(CCOc2cnc3c(ccn3CC(=O)O)c2)c1	/	/	-21%[176 µM]	/
CCn1c(CSc2nc(C)cs2)nc2cc(S(=O)(=O)N(C)C)ccc21	4%	5%	-5%	27µM*
Cc1noc(C)c1-c1nccc(NCc2cccs2)n1	13%	-13%	?	/
N/C(=N\N=C\c1ccc(Cl)cc1)N/N=C/c1ccc(Cl)cc1	79µM*	?	?	/
CCOc1ccc(N2C(=O)CN(O)C=C3N=c4ccccc4=C32)cc1	4.5µM*	/	/	/
COc1ccc(-c2noc(N3CCC(C(=O)Nc4ccc(OC)cc4OC)CC3)n2)cc1	-5%	-20%	13%	3%
Cc1ccc2[nH]c(=O)c(C(c3nnnn3C3CCCC3)N3CCCc4ccccc43)cc2c1 (stereo not given)	8.9µM*	-10%	0%	-4%
SMILES	Sfp inh	VDR inh	12-LOX inh	PLK1 PBD block
CCc1cccc(C)c1NC(=O)COC(=O)c1c2c(nc3ccccc13)/C(=C\c1cccs1)CCC2	10%	0%	0%	1%
CCOc1ccc(CCNC(=O)/C=C/c2ccco2)cc1OCC	-29%	-5%	?	-24%
CCOC(=O)c1sc(=S)n(C)c1NC(=O)c1cccc(Br)c1	18µM*	?	?	11µM*
Cc1scc(C(=O)NCC2CCCCC2)c1C	/	/	16µM*	/
Cc1cc(C)c(C)c(OCCNCc2ccccc2)c1	-27%	3%	-16%	-1%
CC(=O)N1c2ccc(S(=O)(=O)N3CCC(C(=O)NCc4ccc(C)cc4)CC3)cc2CC1C (stereo not given)	0%	-8%	-17%	-9%
Cc1cccc([C@@H]2[C@@H]3C(=O)N(Cc4ccccc4)C(=O)[C@@H]3[C@]3(CC(C)C)C(=O)N(c4cccc(Cl)c4)C(=O)N23)c1	16%	5%	1%	2%
CC(C)(C)c1nnc(N/N=C/c2ccccc2)n(N)c1=O	79µM*	-8%	10%	1%
Cc1cccc(-c2noc(CCCC(=O)NC3CCCCC3)n2)c1	12%	-6%	1%	2%
CCc1ccc(NC(=O)CSc2ccc(-c3ccco3)nn2)cc1	35µM*	79µM*	12%	19µM*
O=C(CN1CCc2ccccc21)NC(=O)NCc1ccccc1	12%	-6%	-4%	27µM*
CCOC(=O)N/N=C/c1cccc(Cl)c1Cl	9%	-5%	0%	0%
Cc1ccc(S(=O)(=O)N2CCN(c3nc(C)nc4sc5c(c34)CCC(C)C5)CC2)cc1 (stereo not given)	-12%	/	/	/
C#CCCc1cscc1/C=[N+](\[O-])c1ccc(C(=O)OCC)cc1	/	?	?	7.5µM*
O=C(CSc1nnc(-c2cccnc2)n1Cc1ccco1)N1c2ccccc2Sc2ccccc21	3.5µM*	9%	32µM*	-9%
O=C(O)c1cc(-c2cc3ccccc3o2)nn1-c1ccccc1	14%	13%	?	-7%
CC1(C)C[C@@H]1C(=O)N/C(=C\CCCCSC[C@H](N)C(=O)O)C(=O)O	79µM*	-10%	-1%	-6%
Cc1cccc(CS(=O)(=O)c2nnc([C@H](Cc3ccccc3)NC(=O)OC(C)(C)C)o2)c1	18µM*	?	/	2.7µM*
Cc1noc(C)c1-c1nccc(NC2CC2)n1	-15%	50µM*	7.1µM*	/
Cc1[nH]n(-c2ccccc2)c(=S)c1C=Nc1cccc([N+](=O)[O-])c1	-92%	22µM*	?	3.4µM*
Cc1ccc2nc(N3C(=O)C(O)=C(C(=O)c4ccc(C)o4)C3c3cccc(O)c3)sc2c1 (stereo not given)	-24%	?	13µM*!	?
N#CC1=C2SCN(C3CCCCC3)CN2C(=O)CC1c1ccc(Br)cc1 (stereo not given)	/	18µM*	?	/
O=S(=O)(c1ccccc1)c1nc(NCc2ccccc2)sc1Cl	1%	2%	13%	-27%
Cc1noc([C@@H](C)NS(=O)(=O)c2ccccc2)c1C(=O)O	/	/	27%[176 µM]	/
CSc1cccc(NC(=O)COc2ccccc2)c1	-5%	-21%	-8%	3µM*
CCCC1S/C(=N/N=C/c2cccs2)NC1=O (stereo not given)	-11%	6%	-24%	17µM*
O=S(=O)(Cc1ccccc1)c1nnnn1-c1ccccc1	5%	35µM*	/	/
O=C(NC(=S)Nc1ccccc1N1CCOCC1)c1ccc(-c2ccccc2F)o1	4%	-11%	25µM*	-1%
O=C1C(=O)N(CCN2CCOCC2)C(c2ccccn2)/C1=C(/O)c1ccc(F)cc1 (stereo not given)	56µM*	-9%	-5%[57.4 µM]	11µM*
